In PubChem BioAssay (EPA / NIEHS):
Results filed as inconclusive are left out. A structure can be active in one record and inactive in another. Calls of active or inactive are those of the source. How the source made its calls, unless noted: active means hit-call score of the fitted dose curve at least 0.9, where 1 is the maximum; inactive means score below 0.9.

Tests used:
[1] = CCTE_Shafer_MEA_dev_per_network_spike_spike_percent: CCTE's Neural Network Formation Assay for Percent of Spikes in a Network Spike, Shafer Lab (AID 2284054)
Outline: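 Read-out: percent of spikes falling in a 0.05 s window at network-spike peak, from spontaneous MEA recordings on days 5, 7, 9 and 12; trapezoidal AUC; loss of signal versus DMSO. Rat cortical cultures, compound present throughout.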

[2] = UKN5_HCS_SBAD2_cell_viability: Viability Assessment in the University of Konstanz (UKN) Leist Lab Neurite Outgrowth Assay in human iPSC-derived immature Dorsal Root Ganglia Neurons (UKN5) (AID 2284056)
Outline: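 iPSC-derived immature peripheral neurons (SBAD2) seeded on Matrigel with CHIR99021, SU5402 and DAPT, dosed 1 h later for 24 h. Viability from Hoechst H-33342 and calcein-AM live staining, high-content imaging; bidirectional fit versus DMSO.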

[3] = CCTE_Shafer_MEA_dev_LDH: CCTE's Lactate Dehydrogenase Assay for Cytotoxicity in the Neural Network Formation Assay, Shafer Lab (AID 2284068; active means hit-call score of the fitted dose curve at least 0.9, where 1 is the maximum;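 further: exposure for twelve days from plating with re-dosing on DIV 5 and 9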)
Outline: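 Primary rat cortical neurons were plated on PEI/laminin MEA plates and exposed from day 0 for twelve days, with compound renewed at DIV 5 and 9. Cytotoxicity was determined by spectrophotometric LDH assay relative to DMSO.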

[4] = UKN5_HCS_SBAD2_neurite_outgrowth: University of Konstanz (UKN) Leist Lab Neurite Outgrowth Assay in human iPSC-derived immature Dorsal Root Ganglia Neurons (UKN5) (AID 2284070); details: actives raise or lower the signal
Outline: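 Neurite outgrowth is quantified as calcein-AM-labelled neurite area in human iPSC-derived peripheral neurons treated for 24 h, starting 1 h after plating in medium with CHIR99021 (1.5 uM), SU5402 (5 uM) and DAPT (5 uM).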

[5] = CCTE_Shafer_MEA_dev_AB: CCTE's Alamar Blue Assay for Cytotoxicity in the Neural Network Formation Assay, Shafer Lab (AID 2284083; active means hit-call score of the fitted dose curve at least 0.9, where 1 is the maximum;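 further: twelve days of exposure from plating with re-dosing on DIV 5 and 9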)
Outline: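 Primary rat cortical neurons on PEI-coated 48-well MEA plates, 1.5 x 10^5 cells/well in laminin drop; compound exposure from day 0 of plating for twelve days, renewed at medium changes on DIV 5 and 9. Viability read as resazurin reduction by fluorescence, relative to DMSO.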

[6] = CCTE_Shafer_MEA_dev_mutual_information_norm: CCTE's Neural Network Formation Assay for Mutual Information Normalization, Shafer Lab (AID 2284091);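 on AC50: mutual information between electrodes summarised as area under curve across four recording days; potency is for a decrease in mutual information relative to DMSO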
Outline: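 Neurons from rat cortex were seeded at 1.5 x 10^5 cells/well onto PEI-coated MEAs in a laminin drop, then exposed to compound from day 0 for twelve days. Network recordings on four days gave mutual information, summarised by AUC relative to DMSO.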

[7] = CCTE_Shafer_MEA_dev_correlation_coefficient_mean: CCTE's Neural Network Formation Assay for Mean Correlation Coefficient, Shafer Lab (AID 2284093);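 on AC50: well mean pairwise spike train correlation integrated as AUC over recording days 5 to 12; potency fitted for loss of correlation relative to DMSO vehicle wells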
Outline: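 Spontaneous activity recorded on days 5, 7, 9 and 12 post-plating; pairwise spike correlations are averaged across active electrodes and collapsed to an area-under-curve. Rat cortical cultures are dosed from plating through 12 days, with compound renewed at media changes.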

[8] = UKN2_HCS_IMR90_neural_migration: University of Konstanz (UKN) Leist Lab Neural Crest Cell Migration Assay in human induced IMR90 Pluripotent Stem Cells (UKN2) (AID 2284204); details: actives raise or lower the signal
Outline: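 Stopper-exclusion migration (cMINC), human iPSC-derived neural crest cells; N2-S + EGF/FGF; compound added 24 h post-stopper removal, 24 h exposure. Readout: calcein-AM/Hoechst 30 min, HCS fluorescence imaging; bidirectional fitting, DMSO baseline.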

[9] = UKN4_HCS_LUHMES_neurite_outgrowth: University of Konstanz (UKN) Leist Lab Neurite Outgrowth Assay in human LUHMES cells (UKN4) (AID 2284206); details: actives raise or lower the signal
Outline: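 Neurite area in dopaminergic-model LUHMES neurons is measured by high-content imaging of calcein-AM after 24 h treatment starting shortly after day-2 replating; Hoechst staining tracks viability.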

[10] = IUF_NPC1b_proliferation_BrdU_72hr: Leibniz Research Institute for Environmental Medicine (IUF) 72-hour Neural Progenitor Cell Bromodeoxyuridine (BrdU) Proliferation Assay (NPC1b) (AID 2284207)
Outline: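 Luminescent BrdU ELISA measured DNA synthesis during the last 16 h of a 72 h exposure of primary human neural progenitor spheres grown with EGF and FGF. Signal was fitted relative to DMSO controls.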

[11] = IUF_NPC1a_proliferation_area_72hr: Leibniz Research Institute for Environmental Medicine (IUF) 72-hour Neural Progenitor Cell Proliferation Area Assay (NPC1a) (AID 2284208)
Outline: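 Proliferation read as increase in sphere area by phase-contrast imaging over 72 h continuous compound exposure (no renewal) of hNPC spheres grown with EGF/FGF at 37C, 5% CO2. Growth-factor withdrawal served as positive control; DMSO as baseline.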

[12] = IUF_NPC1_viability_72hr: Viability Assessment at 72 hours in the Leibniz Research Institute for Environmental Medicine (IUF) Neural Progenitor Cell Proliferation Assay (NPC1) (AID 2284209)
Outline: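 Three-day continuous exposure of human neural progenitor spheres under EGF/FGF-driven proliferation; cell viability scored by alamar blue signal versus DMSO.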

[13] = UKN4_HCS_LUHMES_cell_viability: Viability Assessment in the University of Konstanz (UKN) Leist Lab Neurite Outgrowth Assay in human LUHMES cells (UKN4) (AID 2284232)
Outline: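 Measured in replated, 2-day-differentiated LUHMES cells treated 24 h; stained 30 min with H-33342 and calcein-AM before high-content imaging.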

[14] = UKN2_HCS_IMR90_cell_viability: Viability Assessment in the University of Konstanz (UKN) Leist Lab Neural Crest Cell Migration Assay in human induced IMR90 Pluripotent Stem Cells (UKN2) (AID 2284233);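 further: cells exposed to compound for 24 h after a 24 h migration phase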
Outline: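 Viability read as calcein-AM fluorescence by high-content imaging, Hoechst co-stain, 30 min. Human iPSC (IMR90) neural crest cells had migrated 24 h into stopper-defined gaps before 24 h chemical exposure. Fitted bidirectionally relative to DMSO.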

[15] = IUF_NPC2a_radial_glia_migration_120hr: Leibniz Research Institute for Environmental Medicine (IUF) 120-hour Neural Progenitor Cell Migration Assay for Radial Glia Migration (NPC2a) (AID 2284298)
Outline: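 Migration distance in um, sphere core edge to migration-area edge, derived by nuclei-density algorithm from Hoechst images after 120 h compound exposure. Primary hNPC spheres differentiated on poly-D-lysine/laminin in N2 medium, 37C; medium half-replaced day 3.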

[16] = IUF_NPC2a_radial_glia_migration_72hr: Leibniz Research Institute for Environmental Medicine (IUF) 72-hour Neural Progenitor Cell Migration Assay for Radial Glia Migration (NPC2a) (AID 2284299)
Outline: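 Spheres of human primary neural progenitors migrate on poly-D-lysine/laminin under compound exposure at 37C, 5% CO2. The 72 h radial glia migration distance comes from brightfield images, measured manually.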

[17] = IUF_NPC3_neuronal_differentiation_120hr: Leibniz Research Institute for Environmental Medicine (IUF) 120-hour Neuronal Differentiation Assay (NPC3) (AID 2284301)
Outline: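 hNPC spheres, PDL/laminin, DMEM/F12 3:1 + 1% N2, 37C, 5% CO2; 7 concentrations + solvent control, 5 d exposure, half-change day 3. Fix 120 h; TUBB3/Hoechst ICC, CNN neuron calling; % neurons vs nuclei, DMSO-normalized.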

[18] = IUF_NPC4_neurite_length_120hr: Leibniz Research Institute for Environmental Medicine (IUF) 120-hour Neuronal Morphology Assay for Neurite Length (NPC4) (AID 2284302)
Outline: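 hNPC spheres (0.3 mm, fetal brain GW 16-19) on PDL/laminin, DMEM:F12 3:1 + 1% N2, 37C 5% CO2; 7 concs + solvent control, day 0-5, half medium change d3; fix 120 h, TUBB3 ICC, mean neurite length um vs DMSO.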

[19] = IUF_NPC2-5_cytotoxicity_120hr: Cytotoxicity Assessment at 120 hours in the Leibniz Research Institute for Environmental Medicine (IUF) Neural Progenitor Cell Migration and Differentiation Assay (NPC2-5) (AID 2284307; active means hit-call score of the fitted dose curve at least 0.9, where 1 is the maximum)
Outline: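 Membrane-integrity loss measured as LDH activity in medium supernatant via resazurin-to-resorufin fluorescence after 120 h exposure. hNPC spheres from GW 16-19 fetal cortex differentiated on poly-D-lysine/laminin, 37C, medium half-refreshed day 3; seven concentrations, DMSO max 0.1%.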

[20] = IUF_NPC2-5_cell_number_120hr: Cell Number Assessment at 120 hours in the Leibniz Research Institute for Environmental Medicine (IUF) Neural Progenitor Cell Migration and Differentiation Assay (NPC2-5) (AID 2284308);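 further: count of Hoechst-stained nuclei in migration zone around plated human neural progenitor spheres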
Outline: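 Counting of all Hoechst-stained nuclei in the migration area at 120 h, versus DMSO control. Primary hNPC spheres differentiated on poly-D-lysine/laminin in N2 medium at 37C, dosed from day 0 (7 concentrations, DMSO ≤0.1%), half-refed day 3.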

[21] = IUF_NPC2-5_viability_120hr: Viability Assessment at 120 hours in the Leibniz Research Institute for Environmental Medicine (IUF) Neural Progenitor Cell Migration and Differentiation Assay (NPC2-5) (AID 2284312)
Outline: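 Human fetal neural progenitor spheres (0.3 mm) plated on poly-D-lysine/laminin in N2 differentiation medium, exposed 120 h with half-medium refresh at day 3. Viability by alamar blue resazurin fluorescence; 7 concentrations, DMSO max 0.1%.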

[22] = IUF_NPC1_cytotoxicity_72hr: Cytotoxicity Assessment at 72 hours in the Leibniz Research Institute for Environmental Medicine (IUF) Neural Progenitor Cell Proliferation Assay (NPC1) (AID 2284332; active means hit-call score of the fitted dose curve at least 0.9, where 1 is the maximum;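 further: rising LDH signal means more cytotoxicity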)
Outline: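 Readout is fluorescence from LDH-dependent resazurin conversion, sampled from culture medium after compound contact lasting 72 h. Each well holds one 0.25-0.35 mm human progenitor sphere kept at 37C, 5% CO2 with EGF and FGF.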

Measured: AC50

C/C(=C/C=C/[C@@H](C)C(=O)O)[C@H]1CN[C@H](C(=O)O)[C@H]1CC(=O)O
active: [3] 6.75 µM | [6] 50.7 nM | [7] 1.56 µM | [18] 40.6 nM
inactive: [1] | [2] | [4] | [5] | [6] | [7] | [8] | [9] | [10] | [11] | [12] | [13] | [14] | [15] | [16] | [17] | [19] | [20] | [21] | [22]
